Screens: PubChem, National Center for Advancing Translational Sciences (NCATS)
DT40 TDP1 no CPT: qHTS for Inhibitors of human tyrosyl-DNA phosphodiesterase 1 (TDP1): qHTS in cells in absence of CPT. DT40 Tdp1-/- hTDP1 cells, no CPT, ATP luminescence, 48 h. Potency, µM (series often up to 46.2 µM), usual class: inhibitors. 420,000 compounds, 15% hits; further: nearly all actives have a fitted effect of over 55% in size
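Cells were dispensed at 400 per well, compounds added by pin tool, plates incubated ≥48 hr at 37 °C, then CellTiter-Glo added for 30 min at room temperature before luminescence reading. Line: DT40 Tdp1-/- complemented with hTDP1; camptothecin omitted.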
RORgamma inh: ROR gamma (mouse) transcription inhibition. Potency, µM (doses to about 53.6 µM), actives largely listed as inhibitors. 310,000 compounds, 5.4% hits. Drosophila S2 Gal4-RORgamma UAS-luciferase reporter, 20 h. P51450; further: nearly all actives have a fitted effect of over 60% in size
Target sequence (P51450 whole entry, looked up, the tested form may be a part): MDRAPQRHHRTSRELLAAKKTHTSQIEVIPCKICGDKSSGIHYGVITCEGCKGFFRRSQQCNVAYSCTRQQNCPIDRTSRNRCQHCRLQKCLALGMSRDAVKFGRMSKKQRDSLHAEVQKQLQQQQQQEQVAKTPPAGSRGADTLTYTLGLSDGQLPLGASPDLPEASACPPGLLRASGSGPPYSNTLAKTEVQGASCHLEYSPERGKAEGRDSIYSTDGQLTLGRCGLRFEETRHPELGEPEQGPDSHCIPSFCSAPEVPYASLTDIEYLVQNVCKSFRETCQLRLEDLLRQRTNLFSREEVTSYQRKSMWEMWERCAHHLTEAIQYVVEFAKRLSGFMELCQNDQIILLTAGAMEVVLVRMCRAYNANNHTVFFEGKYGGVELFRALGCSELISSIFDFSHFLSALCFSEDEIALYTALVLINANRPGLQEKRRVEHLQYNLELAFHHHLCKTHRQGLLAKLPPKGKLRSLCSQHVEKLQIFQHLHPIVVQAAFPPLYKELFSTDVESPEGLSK
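Read-out: Photinus luciferase luminescence; inhibitors lower reporter signal. Insect Schneider cells with Gal4-ROR gamma fusion under metallothionein promoter, UAS reporter; 700 uM final copper sulfate induction, 20 hr, ambient temperature.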
TDP1 cell CPT: DT40-hTDP1 cell growth loss with CPT | Potency, µM (top dose mostly 46.2 µM), most hits filed as inhibitors | 420,000 compounds, 12% hits | chicken DT40 Tdp1-/-;hTDP1 cells + 20 nM CPT, ATP luminescence, 48 h; further: nearly all actives have a fitted effect of over 55% in size
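Chicken DT40 Tdp1-/- cells complemented with human TDP1, 400 cells/well, exposed to compounds plus 20 nM camptothecin for at least 48 h at 37 C; viability read as ATP content by CellTiter-Glo luminescence.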
Gal4-VP16 FLuc: inhibits Gal4-VP16 luciferase reporter, ROR gamma counter-screen | Drosophila S2 Gal4-VP16 UAS-luciferase, luminescence, 20 h | Potency, µM (doses to about 53.6 µM), actives largely listed as inhibitors | 310,000 compounds, 3.5% hits | AID 2546;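 further: Gal4-VP16 expression switched on by copper sulfate through the metallothionein promoter; nearly all actives have a fitted effect of over 50% in size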
TDP1 block: inhibitors of human tyrosyl-DNA phosphodiesterase TDP1 | recombinant TDP1, AlphaScreen DNA substrate cleavage | Q9NUW8 | Potency, µM (series often up to 130 µM), actives largely listed as inhibitors | 350,000 compounds, 0.28% hits; further: nearly all actives have a fitted effect of over 40% in size
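Compounds were preincubated with Tdp1 (1 nM final) for 15 min at room temperature before substrate (15 nM final) started a 5 min reaction; beads (10 ug/ml final) were then added for 10 min before AlphaScreen detection.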
Numbers stand for hits; 0 = inactive; ? = inconclusive; - = no result shown; ! = a repeat was not active. In the library only some 19% were active in any assay of this set; here they are far more common. The call rests on the fitted dose curve; in most records, active means well fitted curve in the direction sought with a large enough effect; inconclusive means small, poorly fitted or top-dose-only effect, or another doubt; inactive means no such curve, though single readings can be large; an effect the other way counts as inactive or inconclusive.

SMILES | DT40 TDP1 no CPT | RORgamma inh | TDP1 cell CPT | Gal4-VP16 FLuc | TDP1 block
CC1(C)CCC(=NNC(N)=S)CC1 | 29.1µM | - | ? | - | -
CCCN(CCC)C(=O)/C=C/c1cccc([N+](=O)[O-])c1 | ? | 0 | ? | 0 | 0
CCOC(=O)C1CCCN(S(=O)(=O)c2ccc(Br)s2)C1 (stereo unspecified) | 0 | ? | ? | 0 | 0
COc1ccc(/C=C2\N=C(C)OC2=O)cc1OC | 0 | 0 | 10.3µM | 0 | -
COc1cc(C(=O)C(=O)c2ccc(O)c(OC)c2)ccc1O | 0 | 0 | 0 | 0 | -
CCN1C(=O)/C(=C\c2ccncc2)SC1=Nc1ccc(C)c(C)c1 | 16.4µM | 11.2µM | ? | ? | 0
COc1ccccc1/C=C1\SC(=S)N(N2C(=O)CCCC2=O)C1=O | 0 | 0 | 0 | 0 | 0
O=C(C1CC1)N1CCc2cc(Br)cc(S(=O)(=O)NCCCN3CCCC3)c21 | 0 | 0 | 0 | 0 | 0
C=CCN1/C(=C(\C#N)C2=NS(=O)(=O)c3ccccc32)N(C)c2ccccc21 | 0 | 11µM | 0 | ? | 0
CC1CCCN(CCCNC(=O)c2cc3c(Cl)nc4ccccc4c3s2)C1 (stereo unspecified) | 7.3µM | ? | 10µM | 0 | 0
CNS(=O)(=O)c1ccc(CNC[C@H]2O[C@@H](n3cc(C)c(=O)[nH]c3=O)C[C@@H]2O)cc1 | 0 | - | 0 | - | -
O=C(Cn1cc(SCc2c(F)cccc2Cl)c2ccccc21)N1CCCCC1 | ? | - | ? | - | 0
Cc1cccc(-c2cnc(C(O)c3ccc(Cl)cc3C)[nH]2)c1 (stereo unspecified) | 18µM | - | ? | - | -
COc1ccc(N(CC(=O)N/N=C/c2ccc(-c3ccc([N+](=O)[O-])cc3)o2)S(=O)(=O)c2ccc(C)cc2)cc1Cl | 0 | 0 | 0 | 0 | 0
O=C(Nc1cccc([N+](=O)[O-])c1)N1CCN(c2ccccc2)CC1 | ? | 0 | 0 | 0 | 0
COc1ccc(C(=O)CC2OC(=O)c3c2ccc(OC)c3OC)cc1 (stereo unspecified) | 0 | 0 | 0 | 0 | 0
C/C(CCC1CC(C)OC1=O)=N/Nc1nc(-c2ccccc2)cs1 (stereo unspecified) | 0 | 0 | 0 | 0 | 0
CCOc1ccccc1NC(=S)Nn1cnnc1 | ? | 0 | ? | 0 | 0
O=C(OCCN1C(=O)c2cccc3c(N4CCOCC4)ccc(c23)C1=O)c1cc(Cl)cc(Cl)c1 | - | 0 | - | 0 | 0
COc1ccc(C(=O)C[n+]2cccc3cc(C)ccc32)cc1 | ? | - | 0 | - | 0
COc1ccc(-c2ccc(CN3C(C)C(=O)N(Cc4cn(CCC5OCCO5)nn4)CCS3(=O)=O)cc2)cn1 (stereo unspecified) | 21µM | - | ? | - | -
CN1C(=O)C(C)(C)c2cc(S(=O)(=O)N3CCCC(C(=O)Nc4ccc(Cl)cc4)C3)ccc21 (stereo unspecified) | 18µM | 0 | ? | 0 | -
C=CCn1c(N)c(C(=O)NCC2CCCO2)c2nc3ccccc3nc21 (stereo unspecified) | ? | 13µM | ? | ? | 0
Cc1ccc(CN(C)C[C@H]2OCc3cnnn3CCCC(=O)N([C@@H](C)CO)C[C@@H]2C)cc1 | ? | - | 0 | - | -
COc1ccc(NC(=O)C(C2CC2)n2c(=O)c(-c3cc4ccccc4[nH]3)nc3ccccc32)cc1 (stereo unspecified) | ? | - | 29.1µM | - | -
SMILES | DT40 TDP1 no CPT | RORgamma inh | TDP1 cell CPT | Gal4-VP16 FLuc | TDP1 block
CCc1ccccc1NC(=O)CN(C)S(=O)(=O)c1ccc(-c2ccc(=O)[nH]n2)s1 | 0 | 0 | 0 | 0 | 0
CCN1C(=O)CC(N2CCN(c3ccc(C(=O)c4ccccc4)cc3)CC2)C1=O (stereo unspecified) | 23.1µM | 0 | ? | 0 | 0
COc1ccc(-c2ccc(-c3nnc(-c4ccncc4)o3)cc2)cc1 | - | 0 | - | 0 | 0
Nc1ncnc(Sc2ncccn2)c1[N+](=O)[O-] | 1.3µM | 4µM | 1.2µM | 7.1µM | 0
CCOC(=O)c1sc(NC(=O)/C=C/c2ccc(F)cc2)nc1C | ? | 0 | ? | 0 | 0
COCCNC(=O)/C(C#N)=C/c1ccc(O)c([N+](=O)[O-])c1 | ? | 0 | 0 | 0 | 0
CNC(=O)N(O)C1N(/N=C/c2ccc(SC)cc2)C(=S)SC1(C)C (stereo unspecified) | 0 | 0 | 0 | 0 | -
O=C(/C=C/c1ccccc1)c1ccc(NC2=NCCCS2)cc1 | 12µM | ? | 15µM | ? | 0
Cn1c(=O)n(C)c2cc(NS(=O)(=O)c3ccccc3)c(NCc3ccccc3)cc21 | ? | - | 14.6µM | - | 0
Cc1ccc(S(=O)(=O)N2CCN(S(=O)(=O)N3CCCCCC3)CC2)cc1 | 0 | 0 | 0 | 0 | 0
COc1ccc(C(=O)c2ccc([N+](=O)[O-])cc2)cc1S(=O)(=O)N1CCC(C(=O)O)CC1 | 0 | 0 | 0 | 0 | 0
CCOC(=O)C1=CC[C@H]2c3c(c4ccc(OC)cc4n3C)C(=O)C1N2S(=O)(=O)c1ccc(C)cc1 | 4.6µM | - | 5.8µM | - | 0
O=C1CSC2(C(=O)N(Cc3cccc(F)c3)c3ccccc32)N1c1cccc(C(F)(F)F)c1 (stereo unspecified) | - | - | - | - | 0
O=C1N=C(N2CCN(c3ccccc3)CC2)SC1Cc1ccccc1 (stereo unspecified) | ? | 0 | ? | 0 | 0
CCc1nnc(NC(=O)C2CCN(C(=O)NC3CCCCC3)CC2)s1 | 0 | 0 | 0 | 0 | 0
c1ccc(-c2nnc(SCc3nc4ccccc4[nH]3)n2Cc2ccco2)cc1 | 0 | 11µM | 0 | ? | 0
CCOC(=O)C1Cn2c(nc3c(c2=O)C(C)(C)Cc2ccccc2-3)S1 (stereo unspecified) | 16µM | 0 | 0 | 0 | 0
COc1ccc(-c2oc3ncnc(NCCCN4CCOCC4)c3c2-c2ccc(OC)cc2)cc1 | 18µM | ? | ? | 16µM | 0
CCCn1c2ccc(F)cc2c2nnc(NN)nc21 | ? | 0 | ? | 0 | 0
Nc1ccccc1SSc1ccccc1N | 3.7µM | ? | 5.2µM | ? | 0
NCCOc1ccc(C2CCCCC2)cc1 | ? | ? | 13µM | 0 | 0
Cc1ccc(O)c(NC(=O)CCS(=O)(=O)c2nc(-c3cccs3)cc(C(F)(F)F)n2)c1 | 5.8µM | - | 2.59µM | - | 0
O=C(COC(=O)c1ccc(S(=O)(=O)N2CCCC2)cc1)Nc1ccc(N2CCOCC2)cc1 | ? | 0 | 18.4µM | 0 | 0
CN(C)CCC(=O)N1c2ccccc2Sc2ccc(C(F)(F)F)cc21 | ? | 0 | 23µM | 0 | 0
Cc1ccc(-c2noc(CSc3nnc(Cc4ccccc4)n3-c3cccc(C)c3)n2)cc1 | 18µM | 0 | ? | 0 | 0
CC(=O)c1ccc(S(=O)(=O)NC(=O)NC2CCCCC2)cc1 | 0 | 0 | 0 | 0 | 0
CC(=O)Nc1cc(-c2ccsc2)cn2c(-c3ccc(F)cc3)cnc12 | 18µM | - | 16µM | - | -
Cc1ccc(/C=N/n2cc(-c3ccccc3)[nH]c2=S)s1 | 5.17µM | 0.447µM | 8.2µM | 5.01µM | 0
Clc1ccc2nc(C3CCCCC3)c(CC3CCCCC3)n2c1 | ? | - | 0 | - | -
